p53ts 39C kill – qHTS Screen for Compounds that Selectively Target Cancer Cells with p53 Mutations: Cytotoxicity of p53ts Cells at the Nonpermissive Temperature. H1299-p53A138V viability at 39C, ATP luminescence, 24 h. Potency, µM (series often up to 46.1 µM), inactives show top-dose activity change, negative = cell killing, most hits filed as cytotoxic. AID 902, 2007. actives 1.5% (n = 130,000); further: on the % scale 0 is the no-effect control and ±100 the full control effect; nearly all actives have a fitted effect of over 55% in size
Imprint erasure – qHTS Assay for Compounds that Induce Erasure of Genomic Imprints; mouse ES Peg3-LacZ reporter, beta-gal luminescence, 40 h; Potency, µM (top dose mostly 60.7 µM), inactives show at the top dose activity change, positive = activation, hits mostly activators; actives 0.02% (n = 110,000)
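Each well holds 300 Peg3LacZ-Neo (maternal) female ES cells incubated 40 h at 37C, 5% CO2. LacZ is measured by BetaGlo luminescence, with AC50 and maximum efficacy derived from dose-response curves.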
p53ts 32C tox – qHTS Screen for Compounds that Selectively Target Cancer Cells with p53 Mutations: Cytotoxicity of p53ts Cells at the Permissive Temperature. H1299-p53A138V at 32C, ATP luminescence viability, 24 h. Potency, µM (highest dose often 46.1 µM), inactives show top-dose activity change, negative = cytotoxicity, actives largely listed as cytotoxic. actives 0.93% (n = 130,000). AID 924, 2007;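 further: 0% = DMSO and -100% = full killing by reference compound; nearly all actives have a fitted effect of over 55% in size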
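Cells: H1299 p53ts (A138V), 600/well, pre-incubated 16–30 h at 37C. Cpd up to 46 uM, 24 h, 32C. Readout: ATPlite luminescence, 20 min RT. Normalization: DMSO vs tamoxifen 100 uM. AC50 by Hill equation.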
An asterisk follows results filed as active; ? = inconclusive; / = no result given; [ ] = dose if it differs, or a comment. Hits are enriched below; roughly 1.6% of the tested compounds scored in any of these assays. The call rests on the fitted dose curve; in most records, active means well fitted curve in the direction sought with a large enough effect; inconclusive means small, poorly fitted or top-dose-only effect, or another doubt; inactive means no such curve, though single readings can be large; an effect the other way counts as inactive or inconclusive. Potency means the concentration at half of the fitted maximal effect.

SMILES | p53ts 39C kill | Imprint erasure | p53ts 32C tox
Cc1cccc(Nc2nc(-c3cccs3)cs2)n1 | -19.6% | / | ?
Cc1ccc(S(=O)(=O)NCCSc2nnnn2-c2cc(C)ccc2C)cc1 | -2.9% | -8.2% | 5.2%
Cc1ccc2nc(/C(C#N)=C/c3ccc(-c4cccc(Cl)c4)o3)[nH]c2c1 | 3.98µM* | -6.9%[10.9 µM] | ?
Cc1ccc(-n2nc3c(N4CCC(C(=O)NC(C)c5ccccc5)CC4)nnc(C)c3c2C)cc1 (configuration not stated) | 15.8µM* | -6.4%[10.9 µM] | ?
CSc1oc(-c2ccc(F)cc2)nc1S(=O)(=O)c1ccccc1 | -1.6% | -6.3% | -0.8%
CCN(CC)CCCCn1c(-c2ccccc2)nc2c(N(CCOC)CCOC)nc(C)nc21 | -14.7% | -15.0% | -10.8%
COc1ccccc1NC(=O)Cn1c(=O)n(Cc2ccco2)c(=O)c2oc3ccccc3c21 | 11.3% | -16.1%[10.9 µM] | 5.3%
O=C(CSc1nnc2[nH]c(=O)cc(-c3ccccc3)n12)Nc1ccc(F)cc1F | 3.16µM* | 3.7%[10.9 µM] | ?
CCc1ccc(C(=O)c2cn(CC(=O)Nc3cc(OC)cc(OC)c3)c3ccc(CC)cc3c2=O)cc1 | 12.6µM* | -19.7%[10.9 µM] | -4.8%
CCc1nc(-c2cc(S(=O)(=O)N3CCN(c4ccccc4F)CC3)ccc2OC)no1 | -2.9% | -4.4%[10.9 µM] | -4.0%
Clc1ccc(-c2cn3cc(Cc4ccccc4)sc3n2)cc1 | 6.31µM* | -4.1%[10.9 µM] | ?
Cc1cc(S(=O)(=O)C(CNC(=O)COc2ccc(Cl)cc2)c2cccs2)ccc1F (configuration not stated) | -17.6% | -7.8%[10.9 µM] | 2.6%
CN(C)c1ccc(N/C=C/C(=O)c2ccccc2)cc1 | 12.6µM* | -34.6% | 5.01µM*
CCCCc1nn2c(=O)cc(COC(=O)COc3ccc(C)cc3)nc2s1 | -5.3% | 16.6%[10.9 µM] | 3.5%
CN(C)CCN(Cc1ccco1)C(=O)c1oc2ccccc2c1NC(=O)c1ccccc1 | -20.4% | -7.0%[10.9 µM] | -0.1%
CC1CCn2c(nc3cc(C(=O)NCCc4ccccc4)ccc32)C1 (configuration not stated) | ? | -13.2%[10.9 µM] | 15.8µM*
CCOC(=O)c1ccccc1NC(=O)N1CC(C)Oc2ccc(C)cc21 (configuration not stated) | -18.5% | -5.1%[10.9 µM] | 8.7%
Cc1ccc(N2CCN(C(=O)c3c(C)oc4ncnc(N5CCOCC5)c34)CC2)c(C)c1 | 3.8% | -4.6%[10.9 µM] | 3.1%
Cc1ccccc1OCC(O)Cn1nnc2ccccc21 (configuration not stated) | 3.6% | / | -3.6%
CCN(CC)C(=O)Oc1ccc2c(=O)c(-c3ccccc3)coc2c1 | ? | -78.2% | -23.4%
C=C1C2CC[C@@]3(C)C(c4ccoc4)OC(=O)C[C@@]13OC1CC(OC(C)=O)C(C)(C)C(CC(=O)OC)[C@@]12C (some centres not stated) | 19.3% | -15.7% | 8.7%
Cc1cccc(NC(=O)c2sc(-n3nc(C)c(Cc4ccc5c(c4)OCO5)c3C)nc2C)c1C | 8.3% | -11.7%[10.9 µM] | 2.3%
Cc1nc2cc(NC(=O)N3c4ccccc4CC3C)ccc2o1 (configuration not stated) | 10µM* | -40.1% | 10µM*
Cc1ccc(CSc2ncc(Cl)c(C(=O)NCc3ccccc3)n2)cc1 | -21.0% | -11.1%[10.9 µM] | -7.9%
CCc1nn(CC(=O)NCc2ccccc2)c(=O)c2cccn12 | 20µM* | -15.6%[10.9 µM] | -24.2%
SMILES | p53ts 39C kill | Imprint erasure | p53ts 32C tox
CN1CCN(CCc2ccc(Cl)c(Cl)c2)CC1 | -26.3% | -24.0% | -17.4%
O=C1C=C(NCCc2cc(Br)c(O)c(Br)c2)C(=O)c2ncccc21 | ? | -40.0%[10.9 µM] | ?
O=C(Nc1ccc(Cl)cn1)c1cc2ccccc2o1 | ? | -60.2% | 12.6µM*
Oc1c(C(c2ccc(Cl)cc2Cl)N2CCCC2)sc2nc(-c3ccco3)nn12 (configuration not stated) | -20.0% | ? | -2.1%
CC(=O)c1cccc(NC(=O)c2cc(-c3ccc(C)cc3)on2)c1 | -27.6% | 0.8% | ?
COc1ccc(Cl)cc1NC(=O)CSC1=Nc2ccccc2C2=NC(CC(=O)NCc3ccc4c(c3)OCO4)C(=O)N12 (configuration not stated) | -12.6% | 7.9%[10.9 µM] | 15.8%
Cc1ccccc1OCC(=O)Nc1cc(-c2cccc(Br)c2)nn1-c1ccccc1 | -6.7% | -10.1%[10.9 µM] | -3.4%
CN1CCc2cccc3c2[C@H]1Cc1ccc(O)c(O)c1-3 | 6.31µM* | -54.1% | 25.1µM*
COc1ccc(S(=O)(=O)N2CCN(c3ccccc3F)CC2)cc1-c1noc(C)n1 | 12.6µM* | -7.4%[10.9 µM] | ?
Cc1ccc(CSc2nnc3[nH]c(=O)cc(-c4ccccc4)n23)cc1 | 17.3% | 1.0%[10.9 µM] | 7.6%
Cc1ccc(-n2c(=O)c3ccc(C(=O)NCc4ccco4)cc3n(CC(=O)Nc3ccc(C)c(F)c3)c2=O)cc1 | ? | -7.7%[10.9 µM] | -0.7%
Cc1ccc(CN2CCC(CNC(=O)c3cc4ccc5cccnc5c4[nH]3)CC2)cc1 | 12.6µM* | 10.6%[10.9 µM] | ?
Cc1ccc(NC(=O)CSc2nnc3[nH]c(=O)cc(-c4ccccc4)n23)cc1Cl | 1.58µM* | -12.8%[10.9 µM] | ?
CCC1CCCCN1CCCNC(=O)c1ccc2c(c1)N(Cc1ccccc1F)C(=O)c1ccccc1S2(=O)=O (configuration not stated) | ? | -22.3%[10.9 µM] | 2.9%
Cc1cc(=O)[nH]c2nnc(SCC(=O)Nc3cc(C(F)(F)F)ccc3Cl)n12 | -4.2% | -10.8%[10.9 µM] | -6.5%
COc1ccc(-c2nc3ccccc3n2Cc2ccc(C(C)C)cc2)cc1 | 17.8µM* | -15.9%[10.9 µM] | 27.8%
COc1ccc(-c2nc(CSCC(=O)N3CCN(c4cccc(C)c4C)CC3)c(C)o2)cc1OC | -16.0% | -15.8%[10.9 µM] | 24.4%
O=C(Nc1cc(-c2nc3ccccc3o2)ccc1Cl)c1ccc(Br)o1 | -9.5% | -5.5%[10.9 µM] | 0.4%
CCN(CC)CCCNC(=O)c1ccc2c(c1)N(Cc1c(F)cccc1Cl)C(=O)c1ccccc1S2 | 12.6µM* | -7.7%[10.9 µM] | -7.7%
Cc1cc(NS(=O)(=O)c2ccc(NC(=O)COc3cc(C)c(Br)cc3C(C)C)cc2)no1 | ? | -10.0%[10.9 µM] | -4.8%
CCOC(=O)c1c(Nc2ccc(OC)cc2)nnc(-c2ccccc2)c1-c1ccccc1 | -22.0% | -16.3%[10.9 µM] | 7.9%
CCCCS(=O)(=O)c1oc(-c2ccc(F)cc2)nc1S(=O)(=O)c1ccccc1 | 2µM* | -42.4%[10.9 µM] | 10µM*
Cc1ccccc1OC1C=CC(c2ccccc2)OC1CO (configuration not stated) | 5.5%[9.22 µM] | / | -2.8%[9.22 µM]
Cc1nc(CSc2nnc(C)s2)cs1 | -1.7% | -16.2% | 22.5%
CCCCOc1ccccc1C1CC(=O)Nc2ccc3ccccc3c21 (configuration not stated) | ? | -10.3%[10.9 µM] | 18.9%
SMILES | p53ts 39C kill | Imprint erasure | p53ts 32C tox
COc1cccc(N2CCN(C(=O)Cn3cnc4onc(-c5ccc(F)cc5)c4c3=O)CC2)c1 | -2.1% | 4.6%[10.9 µM] | 7.1%
Cc1ccc2oc(-c3ccc(C)c(NC(=O)/C=C/c4ccco4)c3)nc2c1 | -14.8% | 3.7%[10.9 µM] | -19.8%
O=C(CCCn1c(=O)c2cccn2c2ccccc21)NCCc1ccc(Cl)cc1 | 12.6µM* | -21.5%[10.9 µM] | 10µM*
COc1cccc(NS(=O)(=O)c2ccc3c(c2)n(C)c(=O)c(=O)n3C)c1 | -8.2% | -1.7% | -18.2%
Cn1c(=O)c2c(nc(CN3CCOCC3)n2CCN2CCOCC2)n(C)c1=O | -10.5% | 5.7% | -1.9%
Cc1nn(CCCC(=O)NCCc2ccc(Cl)cc2)c(=O)c2c1sc1ccccc12 | 20µM* | -23.0%[10.9 µM] | ?
COc1ccc2nc(-c3cccc(N)c3)[nH]c2c1 | 15.8µM* | / | 7.94µM*
Cc1ccccc1C(=O)Nc1sc2c(c1C(=O)NCc1ccco1)CCC(C(C)(C)C)C2 (configuration not stated) | 11.1% | -11.7%[10.9 µM] | 1.9%
O=S(=O)(c1ccccc1)N1CCC[C@@]2(CCN(c3cccc(-c4ccccc4)c3)C2)C1 | -14.7% | / | -7.8%

Compound activity (PubChem)
